Out of some 39,000 compounds screened, about 3,300 (8.5%) were called active. This is one part of a sample in which actives are shown more often than they occur.

This test deals with HepG2. The test is described as follows: cytotoxicity call (relative viability < 0.9). The settings on record: 10 µM.
Take `C[C@H]1CCCCO[C@@H](CN(C)C(=O)Nc2cccc3ccccc23)[C@@H](C)CN([C@@H](C)CO)C(=O)c2cc(NS(=O)(=O)c3ccc(Cl)cc3)ccc2O1`: the cytotoxicity call is “inactive”. For `Cc1ccc(S(=O)(=O)N(C)C[C@H]2OCCCC[C@H](C)Oc3ccc(NC(=O)Nc4ccc(F)cc4)cc3C(=O)N([C@@H](C)CO)C[C@H]2C)cc1`, the cytotoxicity call is “inactive”. The entry for `CNC(=O)[C@H]1O[C@H](n2cnc3c(NCc4cccc(I)c4)nc(Cl)nc32)[C@@H](O)[C@@H]1O` is “inactive”. Next, `C[C@@H]1CN([C@@H](C)CO)C(=O)c2cc(NC(=O)c3ccncc3)ccc2O[C@@H](C)CCCCO[C@H]1CN(C)C(=O)C1CCCCC1`: “inactive”; `O=C(N[C@@H]1C=C[C@H](CC(=O)N2CCOCC2)O[C@@H]1CO)c1ccc2c(c1)OCO2`: “inactive”. With `C[C@@H]1CCCCO[C@@H](CN(C)C(=O)Nc2cccc3ccccc23)[C@H](C)CN([C@@H](C)CO)C(=O)c2cc(NC(=O)CCC(F)(F)F)ccc2O1`, the cytotoxicity call is “inactive”. Regarding `C[C@@H]1CCCCO[C@@H](CN(C)C(=O)Nc2cccc3ccccc23)[C@H](C)CN([C@H](C)CO)C(=O)c2cc(NS(=O)(=O)c3cn(C)cn3)ccc2O1`, the cytotoxicity call is “inactive”. Next, `O=C(C[C@@H]1C[C@@H]2c3cc(NS(=O)(=O)c4ccc(F)cc4)ccc3O[C@@H]2[C@H](CO)O1)NCc1ccc(Oc2ccccc2)cc1`: “inactive”; `COc1ccc(S(=O)(=O)N(C)C[C@@H]2Oc3ccc(NS(=O)(=O)c4ccc(F)cc4)cc3C(=O)N([C@@H](C)CO)C[C@H]2C)cc1`: “inactive”; `Cc1noc(C)c1NC(=O)Nc1ccc2c(c1)CC(=O)N([C@H](C)CO)C[C@@H](C)[C@@H](CN(C)Cc1ccc(Oc3ccccc3)cc1)O2`: “inactive”. The entry for `CC=Cc1ccc2n(c1=O)C[C@H]1[C@H](CO)[C@@H](C(=O)NC3CCC3)N(S(C)(=O)=O)[C@@H]21` is “inactive”; for `Cc1ccc(S(=O)(=O)Nc2cccc3c2O[C@H](CN(C)Cc2ccc(Oc4ccccc4)cc2)[C@@H](C)CN([C@@H](C)CO)C3=O)cc1` it is “inactive”. The entry for `CNCc1cccc2ccccc12` is “inactive”.

With `COc1cccc(C(=O)c2ccccc2)c1`, the cytotoxicity call is “inactive”. Regarding `C[C@@H]1CN([C@H](C)CO)C(=O)c2cc(NC(=O)CCCN(C)C)ccc2O[C@@H]1CN(C)Cc1ccccc1`, the cytotoxicity call is “inactive”. The entry for `C[C@@H]1CN([C@H](C)CO)C(=O)Cc2cc(NS(=O)(=O)c3ccccc3)ccc2O[C@H]1CN(C)S(=O)(=O)c1cn(C)cn1` is “active”. For the compound `COc1ccc([Si](C)(C)[C@H]2[C@H](CCn3cc([C@H](O)c4ccccc4)nn3)O[C@@]3(C(=O)N(C)c4c(Br)cc(C)cc43)[C@@H]2C)cc1`, the cytotoxicity call is “active”. Next, `Cc1cc(C=Cc2ccc3cc(N(C)C)ccc3[n+]2C)c(C)n1-c1ccccc1.O=C([O-])c1cc2ccccc2c(Cc2c(O)c(C(=O)O)cc3ccccc23)c1O`: “active”; `C[C@H](CO)N1C[C@H](C)[C@@H](CN(C)Cc2ccc(-c3ccccc3)cc2)Oc2c(NS(=O)(=O)c3cccs3)cccc2C1=O`: “inactive”.

Take `O=C1CCc2cc(OCCCCc3nnnn3C3CCCCC3)ccc2N1`: the cytotoxicity call was “inactive”.
